The nature of test [1]: NCI Yeast Anticancer Drug Screen. Data for the rad50 strain (AID 155).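 Also: 0% = growth of vehicle-only cultures of the same strain.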 As to conditions: S. cerevisiae rad50 strain growth inhibition; at 50.0 µM; stronger effect = higher value. An outline of the steps:
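Inhibition values express reduced yeast growth in compound-treated cultures relative to vehicle-treated controls.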

The nature of test [2]: NCI Yeast Anticancer Drug Screen. Data for the mec2-1 strain (AID 157). As to conditions: S. cerevisiae mec2-1 strain, at 50.0 µM, stronger effect = higher value. An outline of the steps: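 Strain: mec2-1 (DNA repair/cell cycle alteration). Compound exposure, then growth measured; inhibition expressed relative to vehicle.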
Test [3] can be described thus: NCI Yeast Anticancer Drug Screen. Data for the sgs1 mgt1 strain (AID 161).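 Also: 0% = growth of cultures given vehicle only.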 As to conditions: S. cerevisiae sgs1 mgt1 strain, at 50.0 µM, stronger effect = higher value. An outline of the steps:
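Read-out: growth inhibition vs vehicle controls. Cells: mutant yeast strain deficient in DNA damage repair.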

Test [4] is described as follows: NCI Yeast Anticancer Drug Screen. Data for the cln2 rad14 strain (AID 165).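 Also: 0% = growth equal to vehicle treated cultures.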 The conditions noted are these: S. cerevisiae cln2 rad14 strain, at 50.0 µM, stronger effect = higher value. An outline of the steps:
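Compounds are applied to the cln2 rad14 yeast strain, and growth is then compared with that of vehicle-treated cultures to give inhibition.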

A short description of test [5]: NCI Yeast Anticancer Drug Screen. Data for the bub3 strain (AID 167). The conditions noted are these: S. cerevisiae bub3 mutant strain, at 50.0 µM, stronger effect = higher value. The method in brief:
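Steps: expose the mutant yeast strain to compound; grow alongside vehicle-treated cultures; measure growth; express inhibition against the vehicle cultures.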

The nature of test [6]: NCI Yeast Anticancer Drug Screen. Data for the mlh1 rad18 strain (AID 175). The conditions noted are these: S. cerevisiae mlh1 rad18 strain growth inhibition; at 50.0 µM; stronger effect = higher value. The method in brief:
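Read-out is yeast growth inhibition, calculated against vehicle-only controls. The compound was applied to a strain engineered with DNA damage repair alterations.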

Structures are written as SMILES. This is part of a sample that, as a whole, favours compounds with a hit. Of some 79,000 tested, about 15% had one in any assay. Unmarked numbers belong to inactive results. Activity calls are given as the source filed them. Rule as the data show it: active = growth inhibition above about 70%; inactive = the rest.

`CC1(C)CC(=O)C(N=Nc2ccccc2)=C(O)C1`: the growth inhibition in test [1] is 0.7%; in test [2] it was 2.3%; in test [3], -2.55%; in test [4], -49.4%; in test [5], 24.2%; in test [6], -0.75%.
In the case of `C#CCOC(=O)c1ccc(OC(C)=O)cc1`, the growth inhibition was -3.45% in test [1]; 1.45% in test [2]; 10.1% in test [3]; 3.45% in test [4]; 14.2% in test [5]; -1.65% in test [6].
With `CCCC(=O)NC(C)(C)C`, the growth inhibition in test [1] is 8.8%; in test [2], -5.3%; in test [3], -33.9%; in test [4], 2.9%; in test [5], 6.2%; in test [6] it was -21%.
Turning to `CC1=N/C(=C\c2ccc([N+](=O)[O-])cc2)C(=O)O1`, the growth inhibition in test [1] is 19.9%; in test [2], 9.05%; in test [3], 2.45%; in test [4], 4.6%; in test [5], 13.2%; in test [6], 42.8%.
Regarding `O=C(CC12C3C4C1C1C2C3C41CC(=O)NO)NO` (stereo not given), the growth inhibition in test [1] was -28.8%; in test [2], -28.1%; in test [3] it was -29.2%; in test [4], 11.9%; in test [5] it was -19.9%; in test [6], -10.9%.
Take `O=c1c2ccccc2nc(-c2ccccc2)n1NC(=S)Nc1ccccc1`: the growth inhibition in test [1] was -27.9%; in test [2], -42.6%; in test [3], -39.8%; in test [4], -13.8%; in test [5], -19.9%; in test [6], -19%.
As to `COc1ccc(N=C2C(=Nc3ccc(OC)cc3)N(S(=O)(=O)c3ccccc3)C(=S)N2c2ccc(OC)cc2)cc1`, the growth inhibition in test [1] was -11.8%; in test [2], -35%; in test [3], -35.5%; in test [4], -23.9%; in test [5] it was 0.2%; in test [6], -26.1%.
On to `O=S(=O)(C/C=C/COc1ccccc1)c1ccc2ccccc2c1`, for which the growth inhibition is 3.05% in test [1]; 2.65% in test [2]; 23.8% in test [3]; 3.6% in test [4]; -5.85% in test [5]; -12.9% in test [6].
`CCN(CC)CCCO`: the growth inhibition is 27.8% in test [1]; -12.3% in test [2]; -7.75% in test [3]; -8.8% in test [4]; -4.6% in test [5]; 20.1% in test [6].
For the molecule `O=C(O)c1cccc(C#Cc2ccccc2)c1`, the growth inhibition in test [1] was 16.7%; in test [2], 5.25%; in test [3], 12.5%; in test [4], -15.4%; in test [5], 4.55%; in test [6] it was 25.1%.
With `COc1ccc(C(=O)CC(C#N)c2ccccc2Cl)cc1` (stereo not given), the growth inhibition was 19.8% in test [1]; 39% in test [2]; 41.2% in test [3]; 13.1% in test [4]; 64% in test [5]; 8.6% in test [6].
For `C/C(O)=C(\C=NC(=S)c1ccncc1)C(=O)Nc1ccccc1C`, the growth inhibition in test [1] is -26.4%; in test [2] it was -37.6%; in test [3], -4.8%; in test [4], 13.3%; in test [5] it was -4.5%; in test [6] it was -26.9%.
On to `CN(C=C(C#N)C#N)c1ccccc1`, for which the growth inhibition in test [1] was 8.7%; in test [2], -4.65%; in test [3] it was -0.1%; in test [4], -3.95%; in test [5] it was 9.05%; in test [6], 16.4%.
Consider `CC(=O)N(C)N=NCCCl`, for which the growth inhibition in test [1] was 26.2%; in test [2], 7.2%; in test [3], 10.2%; in test [4], -29.1%; in test [5], 12%; in test [6], 3.85%.
As for `CC(C)(C)C(=O)Oc1ccc(/C=C/C(=O)c2ccc(OC(=O)C(C)(C)C)cc2)cc1`, the growth inhibition in test [1] is -5.45%; in test [2] it was -20.9%; in test [3] it was -28%; in test [4], -20.9%; in test [5], -22.9%; in test [6] it was -24.4%.
For `COc1ccc(C(OC2OC(n3cnc4c(=S)nc(N)[nH]c43)CC2OC(C)=O)(c2ccccc2)c2ccc(OC)cc2)cc1` (stereo not given), the growth inhibition in test [1] was 17.9%; in test [2], 21.9%; in test [3], 11.2%; in test [4], -54.4%; in test [5] it was 23.4%; in test [6], 24.4%.
On to `C=C(C(=C)P(=S)(c1ccccc1)c1ccccc1)P(=S)(c1ccccc1)c1ccccc1`, for which the growth inhibition in test [1] is -10%; in test [2], -10.7%; in test [3], -37.1%; in test [4], -7.15%; in test [5] it was -5.8%; in test [6], -16.3%.
For `O=C1CC(=O)c2cccc3cccc1c23`, the growth inhibition in test [1] is 42.8%; in test [2] it was 22.7%; in test [3] it was 44.4%; in test [4], 7.35%; in test [5], 47.9%; in test [6] it was 27.1%.
Take `CCC[CH2][Sn]1([CH2]CCC)[O]C2C(CO)OC(n3c(Br)c(C(N)=O)c4c(N)ncnc43)C2[O]1` (stereo not given): the growth inhibition in test [1] is 98.3% (active); in test [2], 98.4% (active); in test [3], 98.7% (active); in test [4], 97.5% (active); in test [5], 97.5% (active); in test [6], 98.5% (active).
In the case of `COc1cc(C(=O)Nc2cccc(Cl)c2Cl)cc(OC)c1OC`, the growth inhibition was -7.45% in test [1]; -13.6% in test [2]; 12% in test [3]; 21.2% in test [4]; 18% in test [5]; 10.9% in test [6].

The record behind these values is PubChem BioAssay (NCI).
